Records with an inconclusive call do not appear. A number with no mark means an inactive call. Active and inactive are the calls of the source. Calls come from the whole dose curve; as a rule, active = well fitted inhibition curve with a large enough effect; inconclusive = small, poorly fitted or top-dose-only effect; inactive = flat fitted curve, though single readings scatter.
test: P-glycoprotein substrates identified in KB-8-5-11 adenocarcinoma cell line, qHTS therapeutic library screen (AID 1346987); conditions: KB-8-5-11 (P-gp overexpressing) viability, CellTiter-Glo, 72 h; series mostly up to 44.5 µM; activity change, negative = cytotoxicity: at the top concentration; note: nearly all actives have a fitted effect of over 65% in size
In short: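 P-gp-mediated resistance screen: KB-8-5-11 cells treated 72 h with compounds in dose-response. CellTiter-Glo viability.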
% is set by controls: 0 for no effect and ±100 for the full control effect; potency is the fitted concentration of half-maximal effect.

| SMILES | outcome | activity change, negative = cytotoxicity | Potency |
| --- | --- | --- | --- |
| CC1(C)CC[C@]2(C(=O)O[C@@H]3O[C@H](CO[C@@H]4O[C@H](CO)[C@@H](O)[C@H](O)[C@H]4O[C@@H]4O[C@H](CO)[C@H](O)[C@H](O)[C@H]4O)[C@@H](O)[C@H](O[C@@H]4O[C@H](CO)[C@@H](O)[C@H](O)[C@H]4O)[C@H]3O)CC[C@]3(C)C(=CCC4[C@@]5(C)CC[C@H](O[C@@H]6OC[C@@H](O)[C@H](O)[C@H]6O)[C@@](C)(C(=O)O)C5CC[C@]43C)[C@@H]2C1 (some centres undefined) | inactive [at 9.29 µM] | – | – |
| C=C1C(OC(=O)/C(C)=C\C)[C@@]23CCC4[C@@](C)(CCC[C@@]4(C)C(=O)O)C2CC[C@H]1C3OC(C)=O (some centres undefined) | – | -14.1% [at 17.3 µM] | – |
| Fc1ccc2nc(CCC#Cc3ccccn3)cn2c1 | – | -17.2% | – |
| C=C(C(=O)O)C1CCC2(C)CCC(O)C(C)(O)C2C1 (centres undefined) | – | -8.05% | – |
| CC1(C)CC(NC(=O)C(=O)Nc2ccc(Br)cc2)CC(C)(C)N1 | – | 4.11% | – |
| C[C@H]1Oc2cc(cnc2N)-c2c(nn(C)c2C#N)CN(C)C(=O)c2ccc(F)cc21 | – | -54% | – |
| COC(=O)N[C@@H](C)CNc1nccc(-c2cn(C(C)C)nc2-c2cc(Cl)cc(NS(C)(=O)=O)c2F)n1 | – | -17.3% | – |
| C/C=C1\[C@H](O[C@@H]2O[C@H](CO)[C@@H](O)[C@H](O)[C@H]2O)OC=C2C(=O)OCCc3ccc(O)c(c3)Oc3ccc(cc3)CCOC(=O)C[C@H]21 | – | -6.93% [at 17.3 µM] | – |
| CC(Nc1ncnc2nc[nH]c12)c1cc2cccc(Cl)c2c(=O)n1-c1ccccc1 (centres undefined) | – | -1.75% | – |
| CCCCOC(=O)NC(=O)C1c2ccccc2Oc2ccccc21 | – | 1.24% | – |
| CC1C=CC2CCCCC2C1CCC1CC(O)CC(=O)O1 (centres undefined) | – | 9.37% | – |
| C=C1C[C@@]23CCC4[C@@](C)(CCC[C@@]4(C)C(=O)OC)C2CC[C@@H]1C3 (some centres undefined) | – | -22% | – |
| CCC1C(=O)N(C)c2cnc(Nc3ccc(C(=O)NC4CCC(N5CCN(CC6CC6)CC5)CC4)cc3OC)nc2N1C(C)C (centres undefined) | – | – | 0.291 µM (active) |
| C[C@@H]1O[C@@H](O[C@H]2[C@H](OC(=O)[C@]34CCC(C)(C)C[C@H]3C3=CCC5[C@@]6(C)C[C@H](O)[C@H](O[C@@H]7O[C@H](CO)[C@@H](O)[C@H](O)[C@H]7O)[C@@](C)(CO)C6[C@H](O)C[C@@]5(C)[C@]3(C)C[C@H]4O)OC[C@H](O)[C@@H]2O)[C@H](O)[C@H](O)[C@H]1O[C@@H]1OC[C@@H](O)[C@H](O[C@H]2OC[C@](O)(CO)[C@H]2O)[C@H]1O (some centres undefined) | – | 4.28% [at 9.29 µM] | – |
| CC(C)(C)NCCCNC(=O)c1cccc(Br)c1 | – | 3.58% | – |
| OC/C=C/c1ccc(O[C@@H]2O[C@H](CO)[C@@H](O)[C@H](O)[C@H]2O)cc1 | – | -0.22% | – |
| C/C=C/C=C/C=C/C(=O)OC1C=C(C=O)C(O)(C(=O)O)C2(C)CCCC(C)(C)C12 (centres undefined) | – | 4.71% [at 17.3 µM] | – |
| C[C@@H]1C(=O)O[C@H](C)[C@H]1CC(=O)[C@](C)(O)[C@H]1CC[C@@]2(O)C3=CC(=O)[C@@H]4C[C@@H](O)[C@@H](O)C[C@]4(C)C3CC[C@]12C (some centres undefined) | – | -1.59% [at 17.3 µM] | – |
| COC(=O)N1CCC(n2ncc3c(N4CCOCC4)nc(-c4ccc(NC(=O)Nc5ccc(CO)cc5)cc4)nc32)CC1 | – | – | 2.59 µM (active) |
| CC1OC(OC2CCC3(C)C(CCC4(C)C3CC=C3C5CC(C)(C)CCC5(C(=O)OC5OC(CO)C(O)C(O)C5O)CCC34C(=O)O)C2(C)C)C(O)C(O)C1O (centres undefined) | inactive [at 17.3 µM] | – | – |

| SMILES | outcome | activity change, negative = cytotoxicity | Potency |
| --- | --- | --- | --- |
| COc1cccc(C(=O)N2CCN(C(=O)COc3cccc(C)c3)CC2)c1OC | – | – | 23.1 µM (active) |
| Cc1ccc(-c2ccc3ncc4c(c3n2)n(C2CCN(C(=O)[C@H](C)O)CC2)c(=O)n4C)cn1 | – | – | 0.164 µM (active) |
| CC1=CC(=O)CC(C)(C)C1CCC(C)O[C@@H]1O[C@H](CO[C@@H]2OC[C@@H](O)[C@H](O)[C@H]2O)[C@@H](O)[C@H](O)[C@H]1O (some centres undefined) | inactive [at 17.3 µM] | – | – |
| O=C(O)CC(=O)OC[C@H]1O[C@@H](Oc2ccc3c(c2)OC[C@H]2c4cc5c(cc4O[C@@H]32)OCO5)[C@H](O)[C@@H](O)[C@@H]1O | – | 2.5% [at 17.3 µM] | – |
| CC1CC2OC3(OC2C(C)(C)O)C1C1(C)CCC24CC25CCC(O[C@@H]2OC[C@@H](O)[C@H](O)[C@H]2O)C(C)(C)C5CC=C4C1(C)C3O (some centres undefined) | inactive [at 17.3 µM] | – | – |
| COc1cc(C(=O)NC2CCN(C)CC2)c(F)cc1Nc1ncc2c(n1)N(C1CCCC1)CC(F)(F)C(=O)N2C | – | – | 0.0517 µM (active) |
| COc1cc(/C=C/C(=O)O[C@H]2[C@H](O)[C@@H](CO)O[C@@]2(CO)O[C@H]2O[C@H](CO)[C@@H](O)[C@H](O)[C@H]2O)ccc1O | inactive [at 17.3 µM] | – | – |
| C=C1C(=O)O[C@@H]2C/C(C)=C\C(=O)/C=C(\C)[C@@H](OC(=O)/C(C)=C\C)[C@H](O)[C@@H]12 | – | – | 4.04 µM (active) |
| O=C(C(c1ccccc1)c1ccccc1)N1CCN(CC(O)COc2cccc3ncccc23)CC1 (centres undefined) | – | -26.3% | – |
| COC(=O)C[C@H]1[C@]2(C)C3=C(C)[C@H](c4ccoc4)C[C@H]3O[C@@H]2[C@H](OC(C)=O)C2[C@](C)(C(=O)OC)C=CC(=O)[C@@]21C (some centres undefined) | – | -13.2% [at 17.3 µM] | – |
| C[C@@H]1CC[C@@]2(OC1)O[C@H]1C[C@H]3[C@@H]4CC=C5C[C@@H](O)CC[C@]5(C)[C@H]4CC[C@]3(C)[C@H]1[C@@H]2C | – | -2.19% [at 17.3 µM] | – |
| NC(=O)[C@H]1CCS[C@@H]2C[C@]3(CCCN3C(=O)Cc3ccc(NC(=O)COc4ccc(Cl)cc4Cl)cc3)C(=O)N12 | – | – | 20.6 µM (active) |
| CC(=O)OC1C(c2ccccc2)CCC(c2ccccc2)C1OC(C)=O (centres undefined) | – | -3.87% | – |
| OCc1ccc(O[C@@H]2O[C@H](CO)[C@@H](O)[C@H](O)[C@H]2O)cc1 | – | 6.81% | – |
| COc1ccccc1Oc1ccc(N(Cc2cccnc2)S(=O)(=O)CC(F)(F)F)cc1 | – | 9.12% | – |
| C=C1CCC[C@]2(C)CC[C@@H](C(=C)C(=O)O)[C@H](O)[C@@H]12 | inactive | – | – |
| COc1ccc(CCO[C@@H]2CCCC[C@H]2N2CC[C@@H](O)C2)cc1OC | – | 8.84% | – |
| COC(=O)c1c(C)cc(OC(=O)c2c(C)cc(OC)cc2OC)cc1O[C@@H]1O[C@H](CO)[C@@H](O)[C@H](O)[C@H]1O | – | 5.65% [at 17.3 µM] | – |
| CC(C)(C)c1cc(Br)cc([C@H](CC(=O)O)NC(=O)CNC(=O)c2cc(O)cc(NC3=NCC(O)CN3)c2)c1 (some centres undefined) | – | 3.03% | – |

Source: PubChem BioAssay (NCATS)
